From PubChem BioAssay
OvCa metastasis: blocks SKOV3ip1 adhesion and invasion in omental model; SKOV3ip1-GFP adhesion/invasion on 3D omental model, fluorescence; Potency, µM (series often up to 45.8 µM), hits mostly inhibitors; 46,000 tested, 0.1% active; AID 1963576; further: nearly all actives have a fitted effect of over 65% in size
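Primary human omental fibroblast/mesothelial 3D culture pre-formed 48 h. SKOV3ip1-GFP cells added with compounds (0.36-46 umol/L), incubated 2 h RT/16 h 37 C, fixed; GFP cells quantified at 488/509 nm.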
pS6 MEF inh: inhibitors of mTORC1 signaling in Tsc2-/- p53-/- MEF cells | Tsc2-/- p53-/- MEF, phospho-rpS6 immunofluorescence/PI, 24 h | Potency, µM (titrated, usually from 38.3 µM), usual class: inhibitors | 44,000 tested, 0.78% active; further: nearly all actives have a fitted effect of over 50% in size
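Read-out: phospho-S6 Alexa-488 intensity over PI intensity per well, scored as % active cells using thresholds from rapamycin (7.5 nM) and DMSO controls. Tsc2-/-, p53-/- MEFs exposed to compound for 24 h; PI cell count recorded as viability.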
NTMT1 inhibitor: inhibitors of human N-terminal methyltransferase NTMT1; NTMT1 MTase-Glo SAH luminescence, purified enzyme; Potency, µM (highest dose often 114 µM), usual class: inhibitors; 59,000 tested, 2.5% active; AID 1645870; further: nearly all actives have a fitted effect of over 65% in size
GALC G270D up: galactocerebrosidase G270D activity enhancement, cell-based | Potency, µM (titrated, usually from 57.5 µM), most hits filed as activators | P54803 | 45,000 tested, 0.1% active | 145M-Twi-hGALC-G270D cells, HMU-beta-Gal fluorescence, 48 h; further: nearly all actives have a fitted effect of over 65% in size
Target sequence (P54803 whole entry G286D): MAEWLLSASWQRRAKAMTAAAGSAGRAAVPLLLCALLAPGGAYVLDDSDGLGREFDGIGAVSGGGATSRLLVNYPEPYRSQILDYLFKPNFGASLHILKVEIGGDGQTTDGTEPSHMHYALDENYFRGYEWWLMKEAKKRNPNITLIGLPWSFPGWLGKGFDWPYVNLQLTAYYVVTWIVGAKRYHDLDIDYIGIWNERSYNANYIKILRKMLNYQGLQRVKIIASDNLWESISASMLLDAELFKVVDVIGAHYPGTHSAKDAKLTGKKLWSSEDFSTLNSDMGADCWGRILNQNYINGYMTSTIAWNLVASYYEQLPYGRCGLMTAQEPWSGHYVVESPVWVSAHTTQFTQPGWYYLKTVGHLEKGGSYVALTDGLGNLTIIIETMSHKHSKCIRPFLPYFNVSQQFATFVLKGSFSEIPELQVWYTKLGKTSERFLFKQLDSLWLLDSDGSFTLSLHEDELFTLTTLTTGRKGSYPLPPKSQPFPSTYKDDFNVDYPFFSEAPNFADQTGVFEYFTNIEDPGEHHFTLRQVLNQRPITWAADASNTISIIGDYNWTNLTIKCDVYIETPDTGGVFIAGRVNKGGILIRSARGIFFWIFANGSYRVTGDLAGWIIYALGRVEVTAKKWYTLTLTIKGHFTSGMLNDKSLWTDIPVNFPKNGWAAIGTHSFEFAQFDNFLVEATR
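qHTS, 1536-well; 145M-Twi-hGALC-G270D cells (WT line also made) in DMEM/F12 + 10% FBS; compound incubation on live cells; HMU-β-gal 0.1 mM final, pH 5.2, NaTC; carbonate stop; fluorescence increase = enhanced residual activity.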
S16 F2sN tox: cytotoxicity in S16 Pmp22-F2sN Schwann cells; S16 Pmp22-F2sN Schwann cells viability, CellTiter-Glo, 24 h; Potency, µM (doses to about 57.5 µM), hits mostly cytotoxic; 43,000 tested, 0.48% active; AID 1508642; further: nearly all actives have a fitted effect of over 65% in size
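Viability was measured by CellTiter-Glo luminescence (15 min, room temperature). This followed 24 h at 37 °C of compound exposure (23 nL pin transfer) in S16 Pmp22-F2sN Schwann cells, 500-1,000 per well.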
PMP22 txn prim: modulators of PMP22 gene transcription in S16 Schwann cells. AID 1508649. 43,000 tested, 2% active. Potency, µM (top dose mostly 57.5 µM), usual class: inhibitors. S16 Pmp22-F2sN Schwann cells (luciferase reporters placed in the Pmp22 gene), FLuc/NLuc coincidence luminescence, 24 h; active means clear falling dose curves in both reporters; inconclusive means both reporters move, but less clearly or upward; inactive means either reporter flat; the % is the NLuc reporter signal
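S16(c9) Schwann cells with FLuc/NLuc coincidence reporter in the Pmp22 3' UTR; compounds pin-transferred, 24 h at 37C. Dual-luciferase read: FLuc first, then NLuc after Stop&Glo, each 10 min at room temperature.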
Hits are given with their value; 0 = inactive; ? = inconclusive; - = not tested or not shown; ! = not active in a repeat; [ ] = dose if it differs, or a comment. Shown are actives, neighbours in structure and some others; about 3.6% of the full set was active somewhere. Unless noted, the call rests on the fitted dose curve; in most records, active means well fitted curve in the direction sought with a large enough effect; inconclusive means small, poorly fitted or top-dose-only effect, or another doubt; inactive means no such curve, though single readings can be large; an effect the other way counts as inactive or inconclusive.

SMILES	OvCa metastasis	pS6 MEF inh	NTMT1 inhibitor	GALC G270D up	S16 F2sN tox	PMP22 txn prim
COc1ccc(Nc2c3c(nc4ccc(NC(=O)/C=C/c5cc(OC)c(OC)c(OC)c5)cc24)CCCC3)cc1OC	0	2.1µM	0	0	11µM	?
Cc1ccc(/C=C/c2onc(C)c2S(=O)(=O)N2CCC(C(=O)Nc3cc(C)ccc3C)CC2)cc1	0	0	0	0	?	0
CC1CCN(c2nc3ccc(C(=O)NCCc4ccc(S(N)(=O)=O)cc4)cc3s2)CC1	0	0	89µM	0	0	0
O=Cc1ccc(O)c(O)c1O	-	-	18µM	0	-	-
N#Cc1cccc(NS(=O)(=O)c2ccc3c(c2)CCC(=O)N3)c1	-	-	0	-	-	-
Cc1ccc(C(=O)N2CCc3cc(-c4nc(NC(=O)Cc5ccc6c(c5)OCO6)sc4C)ccc32)cc1	-	-	0	-	-	-
C=C1C(=O)O[C@@H]2CC(C)=C([C@@H](C)CCCOC(C)=O)[C@@H](O)[C@H]12	-	-	0	-	-	-
Cc1cncn1CCc1nc2c3ccccc3nc(SCC(=O)Nc3ccc(F)cc3)n2n1	0	0	0	0	0	0
CCOC(=O)c1ccc(NC(=O)CCc2nc3cccnc3n2Cc2cccs2)cc1	0	0	0	0	0	0
COc1ccc(/C=C/C(=O)Nc2ccc3nc(N4CCC(C)CC4)cc(C)c3c2)cc1	0	0	0	0	?	0
O=C(Cc1ccc(Cl)c(Cl)c1)Nc1ccc(S(=O)(=O)Nc2cncnc2)cc1	-	-	0	-	-	-
CN1C(=O)c2ccccc2Sc2ccc(NC(=O)c3ccc(C(F)(F)F)cc3)cc21	0	0	0	0	0	11µM
CN1CCN(c2cccc(Nc3nn4c(=O)c5ccc(N(C)C)cc5nc4s3)c2)CC1	-	-	50µM	-	-	-
O=[S+]([O-])(Nc1nccs1)c1ccc(NCc2cc(F)cc(Cl)c2O)cc1	-	-	0	-	-	-
Cc1cncc2cccc(S(=O)(=O)N3CCCNC[C@@H]3C)c12	-	-	79.4µM	-	-	-
COc1ccc(NC(=O)CSc2nc(-c3cccs3)cc(C(F)(F)F)n2)cc1OC	0	0	0	0	?	4.2µM
Cc1ccc(C(=O)CSc2nc(C)cc(C)c2C(=O)Nc2cccc(C)c2)cc1	0	0	50.1µM	0	?	0
N#C/C(=C1\SCC(c2ccccc2Cl)S1)n1ccnc1 (stereo not given)	-	-	0	0	-	-
CN1CCc2nc(C(=O)N[C@@H]3C[C@@H](C(=O)N(C)C)CC[C@@H]3NC(=O)C(=O)Nc3ccc(Cl)cn3)sc2C1	-	-	0	-	-	-
Cc1ccc(-c2c(C)n3c4c(=O)n(C)c(=O)n(C)c4nc3n2CCCO)cc1	0	0	?	0	32µM	?
CCOc1ccc(Nc2nc(Nc3ccc(OCC)cc3)nc(N3CCOCC3)n2)cc1	0	2.3µM	0	0	0	0
Cc1ccc(C(=O)Nc2ccc3c(c2)N(C)C(=O)c2ccccc2S3)cc1	0	0	0	0	?	?
CCCN1CCN(CCCNC(=O)c2cc3c(=O)n(CC)c4ccccc4c3s2)CC1	0	?	?	0	0	?
N#Cc1cnc(NS(=O)(=O)c2ccc(NC(=O)Cc3ccc(Cl)c(Cl)c3)cc2)s1	-	-	79µM	-	-	-
C[N+](C)(CCOc1ccccc1)Cc1cccs1	-	-	14.1µM	0	-	-
SMILES	OvCa metastasis	pS6 MEF inh	NTMT1 inhibitor	GALC G270D up	S16 F2sN tox	PMP22 txn prim
CC(=O)O[C@H]1CC(C)(C)CC2[C@@]13[C@H](O)C[C@]1(C)[C@@]2(CCC2[C@@]4(C)CC[C@H](O[C@@H]5OC[C@H](O[C@@H]6O[C@H](CO)[C@@H](O)[C@H](O)[C@H]6O[C@@H]6OC[C@@H](O)[C@H](O)[C@H]6O)[C@H](O)[C@H]5O[C@@H]5O[C@H](CO)[C@@H](O)[C@H](O)[C@H]5O)C(C)(C)C4CC[C@]21C)O[C@@H]3O (stereo not given in full)	-	-	0[12.6 µM]	-	-	-
Cc1cnc(-c2ccccc2C(C)O)nc1NCC1CCN(c2cccnc2)CC1 (stereo not given)	-	-	0	-	-	-
O=c1c2ccccc2nc2sc(Nc3cccc(N4CCNCC4)c3)nn12	-	-	50µM!	-	-	-
COC(=O)c1ccccc1NC(=O)CSc1nc(-c2ccccc2)cc(C(F)(F)F)n1	0	0	0	10µM	0	0
Cc1cc(C)c2c(c1)C(N(Cc1cc(C(F)(F)F)cc(C(F)(F)F)c1)c1nnn(C)n1)CCCN2CC1CCC(C(=O)O)CC1 (stereo not given)	-	-	0	-	-	-
COc1ccc(CNC(=O)c2cnn(-c3ccc(F)cc3)c2-n2cccc2)cc1	0	0	0	0	0	0
CCOC(=O)C1CCN(c2nc3c(S(=O)(=O)c4ccc(C)c(C)c4)nnn3c3ccc(Cl)cc23)CC1	0	0	0	0	0	0
CCOC(=O)c1cc2c([nH]1)CCCC2=O	-	-	0	-	-	-
COc1ccc(Cl)cc1S(=O)(=O)NCc1ccc2c(c1)CCN2C(=O)c1cccc(C)c1	0	?	0	0	14µM	11µM
CC(C)OCc1cc(CN2CCN(c3cccc(C(F)(F)F)c3)CC2)c(O)c2ncccc12	0	?	0	0	?	6.5µM
CC(C)(C)NS(=O)(=O)c1ccc(-c2ccc3[nH]nc(N)c3c2)cc1	-	-	0	-	-	-
CCOC(=O)C1CCCN(c2c(C(=O)c3ccc(C)cc3)cnc3ccc(OCC)cc23)C1 (stereo not given)	0	0	0	0	0	?
CCCCCCCCCCCCCCCCCC(=O)O	-	-	0	0	-	-
CN1CCN(CCCNc2ncc(Cl)c(-c3cc4c(C(=O)NC5CC5)cccc4s3)n2)CC1	-	-	79µM	-	-	-
O=c1c2ccccc2nc2sc(NCc3ccccc3)nn12	-	-	0	-	-	-
